The values that follow come from PubChem BioAssay (NCATS).

Each structure is given as a SMILES string. Several values for one entry are separate records, joined by “and”; a condition that tells them apart may be missing. Equal entries are not always repeated. Inconclusive results are not listed. Activity calls are given as the source filed them. Calls come from the whole dose curve; as a rule, active = well fitted curve in either direction with a large enough effect (not every such curve was filed as active); inconclusive = small, poorly fitted or top-dose-only effect, or another doubt; inactive = flat fitted curve, though single readings scatter.
% is set by controls: 0 for no effect and ±100 for the full control effect.

The nature of the first test: AP1 Signaling Pathway (AID 357).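 Note: ME-180 reporter cells stimulated with EGF at its EC50 level.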 The conditions noted are these: ME-180 AP-1-bla reporter, EGF-induced, beta-lactamase ratio, 5 h; at 17.2 µM (top of the series). The text has this:
NCGC Assay Overview: Activator protein-1 (AP-1), a transcription factor, plays an important role in tumor genesis by regulating genes involved in cell proliferation, differentiation, apoptosis, and angiogenesis. AP-1 activity is induced by a complex network of signaling pathways that involves extracellular signals, such as growth factors. The AP-1 protein complex formed from c-Fos and c-Jun binding to the AP-1 response element results in transcriptional activation of genes containing such elements within their promoter. Low molecular weight molecules have been discovered and developed to modulate various components of these signaling pathways, for example, MAP kinase inhibitors. However, many points of pathway modulation remain untested due to the lack of chemical probes making this signaling locus of general interest. Using a beta-lactamase reporter-gene under control of the AP-1 response element, a cell-based assay [CellSensor(TM) AP-1-bla ME-180 developed by Invitrogen Corp.] was used to measure EGF-induced signaling. Library compounds were measured for their ability to modulate positively or negatively the action of EC50 EGF on reporter gene activity. Compounds were screened in a titration series in 1536-well format. Positive and negative modulators were identified based on the AC50 values derived from the screening data.
NCGC Assay Protocol Summary: 2500 cells/5uL in Opti-MEM medium containing 0.5% dialyzed FBS, 0.1 mM NEAA, 1 mM sodium pyruvate and 10 mM HEPES was dispensed into 1536-well plates and cells were cultured at 37 degrees Celsius overnight. […] After centrifugation at 1000 rpm for 2 seconds the plates were incubated at 37 degrees Celsius for 5 hours. 1 uL of CCF4-dye mixture was added to each well. After incubated at room temperature for 2.5 hours the plates were measured on an EnVision plate reader at Excitation 405nm, Emission1=460nm and Emission 2=530nm. The %Activity was determined from the ratio of 460nm/530nm.
Turning to `O=[N+]([O-])c1cccc2cn[nH]c12`, the activity change, negative = inhibition is -15.6% (inactive).
Take `COc1ccc(-c2ccc(N)[n+](CCCC(=O)O)n2)cc1`: the activity change, negative = inhibition is -6.26% (inactive).
In the case of `O=C(O)c1cc2cc(F)ccc2[nH]1`, the activity change, negative = inhibition was 14.4% (inactive).

Still in this test, the particulars now being: ME-180 AP-1-bla reporter, EGF-induced, beta-lactamase ratio, 5 h; at 38 µM (top of the series).
In the case of `O=[N+]([O-])c1cccc2cn[nH]c12`, the activity change, negative = inhibition is 0.682% (inactive).
As to `COc1ccc(-c2ccc(N)[n+](CCCC(=O)O)n2)cc1`, the activity change, negative = inhibition is -9.04% (inactive).
Still for that read-out and setting: under `O=C(O)c1cc2cc(F)ccc2[nH]1` stands 0.264% (inactive).

The same test, now with this note: ME-180 (cervical carcinoma) AP-1-bla reporter, EGF-induced, beta-lactamase ratio, 5 h; at 38 µM (top of the series) unless noted.
In the case of `c1ccc2nc(C3=NCCN3)ccc2c1`, the activity change, negative = inhibition is -2.57% (inactive).
For the molecule `CC(=O)NNC(=O)N1Cc2ccccc2Oc2ccc(Cl)cc21`, the activity change, negative = inhibition was -8.52% (inactive).
For the molecule `C=CCn1c(=O)c2c(nc(-c3ccc(S(=O)(=O)O)cc3)n2C)n(C)c1=O`, the activity change, negative = inhibition was 7.93% (inactive).
Take `NC(N)=[N+]1CCc2ccccc2C1`: the activity change, negative = inhibition was -5.39% (inactive).
Still for that read-out and setting: under `O=c1[nH]c(=O)c2nc3ccccc3nc2[nH]1` stands -6.22% (inactive).
Take `N[C@@H](Cc1c[nH]c2ccccc12)C(=O)O`: the activity change, negative = inhibition was 4% (inactive).
Still for that read-out and setting: under `O=c1[nH]ccc2c(O)cccc12` stands -7.94% (inactive).
Still for that read-out and setting: under `NOCC(=O)O` stands 12.3% (inactive).
On the same count and under the same terms, for `Nc1nc2ccc(Cl)cc2c2nc(-c3ccco3)nn12` the value was -6.92% (inactive); for `O=C(O)/C=C/c1ccc(O)c(O)c1`, 5.87% [at 17.2 µM] (inactive).
Take `O=C(O)/C(=C/c1c(C(=O)O)[nH]c2cc(Cl)cc(Cl)c12)c1ccccc1`: the activity change, negative = inhibition is 1.71% (inactive).
`Cn1cc(C(=O)OCC2CCN(CCNS(C)(=O)=O)CC2)c2ccccc21`: the activity change, negative = inhibition was -4.52% (inactive).
Regarding `CC(=O)NCCc1c[nH]c2ccc(O)cc12`, the activity change, negative = inhibition was -2.23% (inactive).
The same measure, in the same setting: for `CCSC(=N)N` the value was -24.3% (inactive).
Regarding `COc1cc(CNC(=O)CCCCCCC(C)C)ccc1O`, the activity change, negative = inhibition is -1.77% (inactive).
Regarding `CCCOC(=O)c1c(-c2ccccc2)nc(CC)c(C(=O)SCC)c1CCC`, the activity change, negative = inhibition is 2.66% (inactive).
Still for that read-out and setting: for `CCN1C(=O)C=CC1=O` the value was -2.69% (inactive).
On the same count and under the same terms, under `[Li+]` stands 3.61% (inactive); under `Nc1ccc2c3c(cccc13)C(=O)NC2=O`, -5.58% (inactive); under `O=C(O)C1CCNCC1`, -3.06% (inactive).
Still for that read-out and setting: for `NC(N)=NC(N)=Nc1cccc(Cl)c1` the value was -8.78% (inactive); for `N=C(N)SCCN`, 3.17% (inactive).
In the case of `CC(=O)N[C@@H](Cc1c[nH]c2ccccc12)C(=O)OCc1cc(C(F)(F)F)cc(C(F)(F)F)c1`, the activity change, negative = inhibition is 10.1% (inactive).
The same measure, in the same setting: for `OC1(c2ccc(Cl)cc2)CCN(Cc2c[nH]c3ccccc23)CC1` the value was 6.53% (inactive); for `Nn1nnc2ccccc21`, 1.19% (inactive); for `CCCn1c(=O)c2[nH]c(-c3ccc(S(=O)(=O)O)cc3)nc2n(CCC)c1=O`, 7.54% (inactive).
On the same count and under the same terms, for `CCn1c(=O)[nH]c2cc(Cl)c(Cl)cc21` the value was 0.191% (inactive).
As for `C[C@H](NC(=O)/C(C#N)=C/c1ccc(O)c(O)c1)c1ccccc1`, the activity change, negative = inhibition is -18.9% (inactive) and -19.7% (inactive).
`C[N+](C)(C)CC=O`: the activity change, negative = inhibition was 3.33% (inactive).
Still for that read-out and setting: for `N#Cc1cc2nc(O)c(O)nc2cc1[N+](=O)[O-]` the value was -1.83% (inactive); for `CN[C@H](CC(=O)O)C(=O)O`, -0.55% (inactive); for `NC(=O)CNCCC(c1ccccc1)c1ccccc1`, -7.75% (inactive).
On the same count and under the same terms, under `Nc1ccc(N2C(=O)c3ccccc3C2=O)c(Cl)c1` stands -5.66% (inactive); under `O=C(O)C1=CC(=C(c2ccc(O)c(C(=O)O)c2)c2ccc(O)c(C(=O)O)c2)C=CC1=O`, -18.9% (inactive).
